This is part of a sample that, as a whole, favours compounds with a hit. Of some 83,000 tested, about 20% had one in any assay.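 The test compound was applied at a single concentration to cells in 96-well plates for 48 hours, and percent growth was recorded.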 Active and inactive are the calls of the source. Rule for the calls: active = growth percent below 10; inactive = the rest.
How the values were obtained:
Assay in all cases: NCI-60 one-dose screen, 48 h (100 = growth as untreated, 0 = no growth, -100 = all killed)
Settings in all cases: 10 µM
SK-MEL-2 melanoma = tested on: SK-MEL-2 melanoma
EKVX NSCLC = tested on: EKVX NSCLC
SN12C renal = tested on: SN12C renal
UO-31 renal = tested on: UO-31 renal
TK-10 renal = tested on: TK-10 renal
ACHN renal = tested on: ACHN renal
CAKI-1 renal = tested on: CAKI-1 renal
A498 renal = tested on: A498 renal
CCRF-CEM leukemia = tested on: CCRF-CEM leukemia
MOLT-4 leukemia = tested on: MOLT-4 leukemia
SR leukemia = tested on: SR leukemia
RPMI-8226 leukemia = tested on: RPMI-8226 leukemia
OVCAR-5 ovarian = tested on: OVCAR-5 ovarian
OVCAR-4 ovarian = tested on: OVCAR-4 ovarian
SK-OV-3 ovarian = tested on: SK-OV-3 ovarian
IGROV1 ovarian = tested on: IGROV1 ovarian
OVCAR-3 ovarian = tested on: OVCAR-3 ovarian
HS 578T breast = tested on: HS 578T breast
NCI/ADR-RES ovarian = tested on: NCI/ADR-RES ovarian
OVCAR-8 ovarian = tested on: OVCAR-8 ovarian

Measured: growth

O=C(/C=C/Nc1ccc(F)cc1F)c1ccc2c(c1)Nc1ccccc1S2
inactive: SK-MEL-2 melanoma 86.5% | EKVX NSCLC 74.2% | SN12C renal 82% | UO-31 renal 80.3% | TK-10 renal 100% | ACHN renal 78.6% | CAKI-1 renal 83.9% | A498 renal 108% | CCRF-CEM leukemia 73.8% | MOLT-4 leukemia 66.7% | SR leukemia 31.7% | RPMI-8226 leukemia 78.2% | OVCAR-5 ovarian 86.8% | OVCAR-4 ovarian 68.2% | SK-OV-3 ovarian 95.2% | IGROV1 ovarian 77.9% | OVCAR-3 ovarian 100% | HS 578T breast 63% | NCI/ADR-RES ovarian 57.1%

COc1ccc(N(C)c2cc(C#N)nc3ccccc23)cc1/C=C/C(=O)NO
active: SK-MEL-2 melanoma -80% | EKVX NSCLC -54.6% | SN12C renal -51.4% | UO-31 renal -55.3% | ACHN renal -22.2% | CAKI-1 renal -19.2% | CCRF-CEM leukemia 9.09% | MOLT-4 leukemia -3.71% | RPMI-8226 leukemia 5.81% | OVCAR-8 ovarian -37.9% | OVCAR-5 ovarian -46.2% | OVCAR-4 ovarian 7.41% | SK-OV-3 ovarian -22.7% | IGROV1 ovarian -57.4% | OVCAR-3 ovarian -43.4% | HS 578T breast -18.2% | NCI/ADR-RES ovarian -41.9%
inactive: TK-10 renal 23.7% | A498 renal 16.2%

COc1ccc(N2N=C(c3ccc4c(c3)OCCO4)CC2c2cccc(NC(=O)CCCNS(=O)(=O)c3ccc(F)cc3)c2)cc1 (centres undefined)
inactive: SK-MEL-2 melanoma 88.4% | EKVX NSCLC 57.9% | SN12C renal 74.8% | UO-31 renal 58.8% | TK-10 renal 78.2% | ACHN renal 70.7% | CAKI-1 renal 53.9% | A498 renal 86.5% | CCRF-CEM leukemia 67.7% | MOLT-4 leukemia 34% | RPMI-8226 leukemia 41.2% | OVCAR-8 ovarian 87.7% | OVCAR-5 ovarian 89% | OVCAR-4 ovarian 60% | SK-OV-3 ovarian 101% | IGROV1 ovarian 81.5% | OVCAR-3 ovarian 81.3% | HS 578T breast 78.7% | NCI/ADR-RES ovarian 88.5%

O=C(Nc1cc(Cl)cc(Cl)c1)Nc1cc(Cl)cc(Cl)c1
inactive: OVCAR-4 ovarian 10.8%
active: SK-MEL-2 melanoma -48.4% | EKVX NSCLC -12% | SN12C renal -34.3% | UO-31 renal -8.17% | TK-10 renal 0.158% | ACHN renal -19.4% | CAKI-1 renal -32.4% | A498 renal -18.3% | CCRF-CEM leukemia -33.5% | MOLT-4 leukemia -36.2% | RPMI-8226 leukemia -42.4% | OVCAR-8 ovarian 0.191% | OVCAR-5 ovarian 1.87% | SK-OV-3 ovarian -15.8% | IGROV1 ovarian 7.38% | OVCAR-3 ovarian -31.5% | HS 578T breast -19.3% | NCI/ADR-RES ovarian -24.1%

COc1ccc(N(C)c2cc(C#N)nc3ccccc23)cc1N
inactive: EKVX NSCLC 20.5% | UO-31 renal 20.6% | TK-10 renal 76.7% | ACHN renal 23.5% | CAKI-1 renal 26.1% | A498 renal 113% | MOLT-4 leukemia 15.4% | RPMI-8226 leukemia 19.9% | OVCAR-8 ovarian 14.1% | OVCAR-5 ovarian 34.6% | OVCAR-4 ovarian 55% | SK-OV-3 ovarian 23.8% | IGROV1 ovarian 17.1% | HS 578T breast 36.9%
active: SK-MEL-2 melanoma 4.88% | SN12C renal 5.85% | CCRF-CEM leukemia 5.77% | OVCAR-3 ovarian 7.72% | NCI/ADR-RES ovarian -31.7%

O=C1c2ccccc2C(=O)c2c1c(C(=O)c1ccc(Cl)cc1)n1c2ccc2c3ccccc3ccc21
inactive: SK-MEL-2 melanoma 107% | EKVX NSCLC 97.1% | SN12C renal 103% | UO-31 renal 69.8% | TK-10 renal 108% | ACHN renal 82.1% | CAKI-1 renal 92.5% | A498 renal 144% | CCRF-CEM leukemia 102% | MOLT-4 leukemia 107% | RPMI-8226 leukemia 101% | OVCAR-8 ovarian 103% | OVCAR-5 ovarian 115% | OVCAR-4 ovarian 107% | SK-OV-3 ovarian 95% | IGROV1 ovarian 105% | OVCAR-3 ovarian 109% | HS 578T breast 93.2% | NCI/ADR-RES ovarian 103%

COc1ccc(OC)c(-c2cc(-c3c[nH]c4ccccc34)nc(N)c2C#N)c1
inactive: EKVX NSCLC 13.7% | TK-10 renal 37.4% | OVCAR-5 ovarian 15.1% | OVCAR-4 ovarian 22.9% | SK-OV-3 ovarian 34.3% | IGROV1 ovarian 15.9%
active: SK-MEL-2 melanoma -18.3% | SN12C renal 2.5% | UO-31 renal -15.5% | ACHN renal 8.49% | CAKI-1 renal 7.28% | A498 renal 2.72% | CCRF-CEM leukemia 8.99% | MOLT-4 leukemia 7.55% | RPMI-8226 leukemia 6.3% | OVCAR-8 ovarian 6.52% | OVCAR-3 ovarian -23.5% | HS 578T breast -16.5% | NCI/ADR-RES ovarian -34.1%

CN(C)c1ccc(/C=C/c2nc3ccccc3c(=O)n2CC(=O)Nc2ccccc2)cc1
inactive: SK-MEL-2 melanoma 71.4% | EKVX NSCLC 63.6% | SN12C renal 39% | UO-31 renal 54.3% | TK-10 renal 95% | ACHN renal 18.8% | CAKI-1 renal 24.4% | A498 renal 70.5% | CCRF-CEM leukemia 90% | MOLT-4 leukemia 79.5% | RPMI-8226 leukemia 64.3% | OVCAR-8 ovarian 25.9% | OVCAR-5 ovarian 89.1% | OVCAR-4 ovarian 35.5% | SK-OV-3 ovarian 92% | IGROV1 ovarian 76.2% | OVCAR-3 ovarian 26.4% | HS 578T breast 44.7% | NCI/ADR-RES ovarian 30.4%

COc1ccccc1[C@H]1C(C(=O)c2ccc(Cl)cc2)C2(N[C@@H]1c1ccccc1)C(=O)Nc1ccccc12 (some centres undefined)
inactive: OVCAR-4 ovarian 24.8% | SK-OV-3 ovarian 16.9%
active: SK-MEL-2 melanoma -85.9% | EKVX NSCLC 3.23% | SN12C renal -89% | UO-31 renal 1.13% | TK-10 renal 8.59% | ACHN renal -3.58% | CAKI-1 renal 4.17% | A498 renal -19.2% | CCRF-CEM leukemia 4.07% | MOLT-4 leukemia -17.7% | RPMI-8226 leukemia 5.12% | OVCAR-8 ovarian 4.63% | OVCAR-5 ovarian -24.8% | IGROV1 ovarian -3.06% | OVCAR-3 ovarian -42.7% | HS 578T breast -12.9% | NCI/ADR-RES ovarian -69.7%

O=C1Nc2cc(-c3ccc(NC(=O)c4cccc([N+](=O)[O-])c4)cc3)ccc2/C1=C/c1ccc[nH]1
inactive: SK-MEL-2 melanoma 51.4% | EKVX NSCLC 66.5% | SN12C renal 101% | UO-31 renal 67.2% | TK-10 renal 108% | ACHN renal 59.6% | CAKI-1 renal 97.8% | A498 renal 149% | CCRF-CEM leukemia 91.2% | MOLT-4 leukemia 73.8% | RPMI-8226 leukemia 82.9% | OVCAR-8 ovarian 90.4% | OVCAR-5 ovarian 99.6% | OVCAR-4 ovarian 52.3% | SK-OV-3 ovarian 115% | IGROV1 ovarian 95.7% | OVCAR-3 ovarian 99.4% | HS 578T breast 108% | NCI/ADR-RES ovarian 89.5%

COc1ccc(-c2nc(Nc3ccccc3S(N)(=O)=O)c3ccccc3n2)cc1
active: CAKI-1 renal 7.47% | OVCAR-8 ovarian -27% | OVCAR-3 ovarian -20.6%
inactive: SK-MEL-2 melanoma 110% | EKVX NSCLC 65% | SN12C renal 26.3% | UO-31 renal 29.2% | TK-10 renal 67.4% | ACHN renal 15.3% | A498 renal 92% | CCRF-CEM leukemia 64.1% | MOLT-4 leukemia 21.1% | RPMI-8226 leukemia 14.9% | OVCAR-5 ovarian 48% | OVCAR-4 ovarian 32.7% | SK-OV-3 ovarian 95.3% | IGROV1 ovarian 43.4% | HS 578T breast 42.8% | NCI/ADR-RES ovarian 18%

O=C1NC(=NC23CC4CC(CC(C4)C2)C3)N/C1=C\c1ccc2ncccc2n1
active: SK-MEL-2 melanoma -94.8% | EKVX NSCLC -22% | SN12C renal 1.63% | UO-31 renal -15.8% | TK-10 renal 9.19% | ACHN renal -13% | CAKI-1 renal -13.4% | A498 renal -28.3% | CCRF-CEM leukemia -9.82% | MOLT-4 leukemia -10.9% | RPMI-8226 leukemia -23.3% | OVCAR-8 ovarian 2.33% | OVCAR-5 ovarian -40.4% | OVCAR-4 ovarian -24.7% | SK-OV-3 ovarian -10.5% | IGROV1 ovarian -6.63% | OVCAR-3 ovarian -22.3% | HS 578T breast -24.3% | NCI/ADR-RES ovarian -21%

O=C(CSc1nnc(-c2c[nH]c3ccccc23)n1-c1ccccc1)Nc1ccc(C(=O)/C=C/c2ccc(Br)cc2)cc1
inactive: SK-MEL-2 melanoma 101% | EKVX NSCLC 67.4% | SN12C renal 89.5% | UO-31 renal 52.9% | TK-10 renal 97.7% | ACHN renal 78% | CAKI-1 renal 76% | A498 renal 106% | CCRF-CEM leukemia 90.9% | MOLT-4 leukemia 57.1% | OVCAR-8 ovarian 95.6% | OVCAR-5 ovarian 93.3% | OVCAR-4 ovarian 91.2% | SK-OV-3 ovarian 88.3% | IGROV1 ovarian 80.5% | OVCAR-3 ovarian 81% | HS 578T breast 82.2% | NCI/ADR-RES ovarian 94.9%
active: RPMI-8226 leukemia 7.63%

COc1cccc(-c2ccc(/C=N/NC(=O)c3[nH]c4ccc(Br)cc4c3-c3ccccc3)o2)c1
active: SN12C renal 5.67% | CCRF-CEM leukemia -5.45% | MOLT-4 leukemia 1.31% | RPMI-8226 leukemia 1.18% | OVCAR-8 ovarian -16% | OVCAR-3 ovarian 8.31% | HS 578T breast -1.37% | NCI/ADR-RES ovarian -35%
inactive: SK-MEL-2 melanoma 19.2% | EKVX NSCLC 50.1% | UO-31 renal 39.2% | TK-10 renal 70.4% | ACHN renal 22.3% | CAKI-1 renal 26% | A498 renal 72.5% | OVCAR-5 ovarian 12.3% | OVCAR-4 ovarian 37.3% | SK-OV-3 ovarian 34.2% | IGROV1 ovarian 32.6%

O=C(c1ccc(O)cc1)C1[C@H](c2ccc(Br)cc2)[C@@H](c2ccccc2)NC12C(=O)Nc1ccc(Br)cc12 (some centres undefined)
active: SK-MEL-2 melanoma -21.1% | EKVX NSCLC 6.1% | SN12C renal -83.5% | UO-31 renal -27.3% | TK-10 renal -5.38% | ACHN renal 2.27% | CAKI-1 renal 3.36% | RPMI-8226 leukemia 1.12% | OVCAR-5 ovarian -4.82% | IGROV1 ovarian -6.01% | OVCAR-3 ovarian -38.9% | HS 578T breast -6.2% | NCI/ADR-RES ovarian -2.8%
inactive: A498 renal 10.9% | CCRF-CEM leukemia 19.7% | MOLT-4 leukemia 12.4% | OVCAR-8 ovarian 12% | OVCAR-4 ovarian 14.3% | SK-OV-3 ovarian 13.2%

COC[C@@H](CC(C)C)N=C1N/C(=C\c2ccc3ncsc3c2)C(=O)N1C
inactive: EKVX NSCLC 15% | TK-10 renal 27.4% | OVCAR-8 ovarian 17.6% | OVCAR-4 ovarian 29.3% | HS 578T breast 15.4%
active: SK-MEL-2 melanoma -82.2% | SN12C renal 9.83% | UO-31 renal -19.4% | ACHN renal -1.55% | CAKI-1 renal 2.83% | A498 renal -15.4% | CCRF-CEM leukemia 7.03% | MOLT-4 leukemia 9.06% | RPMI-8226 leukemia 3.65% | OVCAR-5 ovarian -6.76% | SK-OV-3 ovarian 0.794% | IGROV1 ovarian 9.21% | OVCAR-3 ovarian 3.27% | NCI/ADR-RES ovarian 0.43%

Source: PubChem BioAssay (NCI)
